Jurkat NFkB inh = inhibitors of the PMA/ionomycin-induced NF-kB reporter in Jurkat cells; PMA/ionomycin-induced NF-kB luciferase reporter, luminescence; inhibition, % at 4 µM; 330,000 tested, 0.53% active; in the data active = inhibition above about 50%
Beta cell apopt = blocks beta cell apoptosis | protection from apoptosis, % (concentration not given with the values) | AID 435005 | 300,000 tested, 0.8% active | INS-1E cytokine-induced death, ATP luminescence, 48 h; percent of positive-control rescue, neutral wells zero;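 active = Every replicate reaches about 75%, or at least half do and their mean reaches it too, limit read from the data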;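 note: 0% = cytokine-treated negative control wells and 100% = positive control rescue; higher means more ATP so stronger rescue from cytokine killing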
Gli-Sufu antag = Gli-Sufu pathway antagonism. Sufu-KO-LIGHT fibroblasts, Gli luciferase reporter luminescence. inhibition, % at 5 µM. 340,000 tested, 0.74% active. AID 588413;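 active = inhibition above about 55%, limit read from the data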;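 note: 0% = DMSO-treated cells and 100% = wells with medium but no cells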
Mdm2 MdmX PPI = disrupts the human Mdm2-MdmX interaction; SaOS-2 split-luciferase Mdm2/MdmX complementation, luminescence; inhibition, % at 8 µM; 330,000 tested, 3% active;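 active = inhibition of at least 50% at 8 µM in the primary screen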
Target sequence (O15151 whole entry, looked up): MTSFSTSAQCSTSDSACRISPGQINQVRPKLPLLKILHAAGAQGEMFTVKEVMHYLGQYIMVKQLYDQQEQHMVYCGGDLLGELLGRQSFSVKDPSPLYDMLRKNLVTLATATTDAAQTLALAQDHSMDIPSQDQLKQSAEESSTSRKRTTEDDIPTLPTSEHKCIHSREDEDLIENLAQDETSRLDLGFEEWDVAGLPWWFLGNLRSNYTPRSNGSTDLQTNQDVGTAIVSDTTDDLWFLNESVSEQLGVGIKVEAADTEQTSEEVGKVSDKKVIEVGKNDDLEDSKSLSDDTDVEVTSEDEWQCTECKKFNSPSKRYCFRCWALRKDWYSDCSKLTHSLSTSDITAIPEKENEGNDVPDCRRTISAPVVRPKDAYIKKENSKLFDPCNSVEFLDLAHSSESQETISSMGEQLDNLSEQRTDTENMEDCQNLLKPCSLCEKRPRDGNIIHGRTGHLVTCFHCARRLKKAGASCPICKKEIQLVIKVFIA
Target sequence (Q00987 whole entry, looked up): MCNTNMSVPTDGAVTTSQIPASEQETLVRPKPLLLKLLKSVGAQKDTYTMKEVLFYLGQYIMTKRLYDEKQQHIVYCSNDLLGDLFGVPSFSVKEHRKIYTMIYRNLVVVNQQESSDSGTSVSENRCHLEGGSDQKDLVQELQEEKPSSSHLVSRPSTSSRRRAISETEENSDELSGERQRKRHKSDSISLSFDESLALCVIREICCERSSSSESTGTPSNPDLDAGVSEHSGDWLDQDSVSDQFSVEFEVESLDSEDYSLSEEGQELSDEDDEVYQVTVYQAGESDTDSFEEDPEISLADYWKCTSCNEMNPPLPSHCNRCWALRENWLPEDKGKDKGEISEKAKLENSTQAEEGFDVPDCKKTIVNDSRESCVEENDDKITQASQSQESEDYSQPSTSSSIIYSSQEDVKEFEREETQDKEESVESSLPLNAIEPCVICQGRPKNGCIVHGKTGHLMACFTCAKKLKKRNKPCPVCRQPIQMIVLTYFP
697 NFkB inh = lowers PMA/ionomycin-induced NF-kB signal in 697 B cells | 697 B-cell NF-kB luciferase reporter, 16 h | inhibition, % at 4 µM | 330,000 tested, 0.33% active; in the data active = inhibition above about 35%
Mdm2-MdmX conf = confirmation of human Mdm2/MdmX interaction inhibitors; shares compounds with Mdm2 MdmX PPI; Mdm2-MdmX binding, luminescent assay; inhibition, % at 8 µM; 10,000 tested, 55% active; AID 489028; in the data active = inhibition above about 40%
FLuc counter = counter-screen for Mdm2/MdmX inhibitors: full-length luciferase; shares compounds with Mdm2 MdmX PPI; SaOS-2 full-length luciferase counterscreen, luminescence; inhibition, % at 8 µM; 6,200 tested, 77% active; AID 504607;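 active = mean inhibition at 8 µM reaching about 37%, which flags the compound as non-specific, limit read from the data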;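 note: p53-null SaOS-2 cells with luciferase driven by a doxycycline-inducible promoter; compound on cells about two nights before reading with doxycycline added after day one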
Gli-Sufu confirm = Gli-SUFU antagonism confirmation, single concentration | shares compounds with Gli-Sufu antag | Sufu-KO-LIGHT cells, Gli luciferase reporter, luminescence | inhibition, % at 5 µM | 2,500 tested, 40% active | AID 602428;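 active = mean inhibition at 5 µM reaching about 45%, limit read from the data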;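 note: plate controls were DMSO-treated cells for no effect and wells lacking cells for full effect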
Gli cytotox = counter-screen for Gli-SUFU antagonists: cytotoxicity. shares compounds with Gli-Sufu antag. Sufu-KO-LIGHT cells cytotoxicity, ATP luminescence. 2,500 tested, 32% active. cytotoxicity, % at 5 µM. AID 651994;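 active = mean cytotoxicity at 5 µM above about 25%, limit read from the data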;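 note: cells exposed to compound overnight for roughly 16 to 18 hours; plate controls were DMSO wells with cells for no effect and medium without cells for full effect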
Wnt3a cs = Wnt3a reporter inhibition counter-screen. shares compounds with Gli-Sufu antag. Wnt-LIGHT cells, Wnt3a-driven luciferase reporter, luminescence. inhibition, % at 6.25 µM. 2,500 tested, 20% active;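 active = mean inhibition above about 25%, limit read from the data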
The depositor's hits bear a star; ! = not confirmed by another sample. Hits are enriched below; roughly 4% of the tested compounds scored in any of these assays.

Screening CCOc1ccccc1NC(=O)CCN1CCN(S(=O)(=O)c2ccc(Br)cc2)CC1 returned Jurkat NFkB inh -6, Beta cell apopt 4, Gli-Sufu antag 53, Mdm2 MdmX PPI 11, 697 NFkB inh -7, Gli-Sufu confirm 17, Gli cytotox 19 and Wnt3a cs -74.
`COc1ccccc1NC(=O)CC(c1ccc(OC(C)C)cc1)c1ccccc1OC` (centres undefined) gave Jurkat NFkB inh 1, Beta cell apopt 4, Gli-Sufu antag -4, Mdm2 MdmX PPI 10 and 697 NFkB inh 11.
`COc1ccc(CN2CCNC(=O)C2CC(=O)NC2CCCCCCC2)cc1C` (centres undefined) gave Jurkat NFkB inh 1, Beta cell apopt 0, Gli-Sufu antag 21, Mdm2 MdmX PPI 9 and 697 NFkB inh 3.
`O=C(N[C@H]1C/C=C\C[C@@H](CC(=O)N(CCO)Cc2ccccc2)C(=O)NC[C@H](c2ccccc2)OC1=O)OCC1c2ccccc2-c2ccccc21` gave Jurkat NFkB inh 11, Beta cell apopt 10, Gli-Sufu antag 59*, Mdm2 MdmX PPI 58*, 697 NFkB inh 1, Mdm2-MdmX conf 12, Gli-Sufu confirm 59*, Gli cytotox 16 and Wnt3a cs 34*.
For O=C(O)c1ccccc1NC(=O)C(c1ccccc1)c1ccccc1 the results were Jurkat NFkB inh 9, Gli-Sufu antag 1, Mdm2 MdmX PPI -23 and 697 NFkB inh 4.
Cc1cc(C)n2nc(CC(=O)NNC(=O)COc3ccccc3)nc2n1 was read as Jurkat NFkB inh 10, Gli-Sufu antag -17, Mdm2 MdmX PPI 19 and 697 NFkB inh 2.
`CCCCCn1c(=N)n(CC(O)COc2ccccc2OC)c2ccccc21` (centres undefined) gave Jurkat NFkB inh 13, Beta cell apopt 21, Gli-Sufu antag 81*!, Mdm2 MdmX PPI 61*!, 697 NFkB inh -11, Mdm2-MdmX conf 28, Gli-Sufu confirm 41, Gli cytotox 17 and Wnt3a cs -14.
For C/C(=N\N1CCN(c2ccccc2)CC1)c1ccncc1 the results were Jurkat NFkB inh -10, Beta cell apopt -1, Gli-Sufu antag 1, Mdm2 MdmX PPI 4 and 697 NFkB inh -18.
CN(C)CCC1Sc2ccccc2Oc2ccccc21 (centres undefined) was read as Jurkat NFkB inh -17, Beta cell apopt -15, Gli-Sufu antag 13, Mdm2 MdmX PPI -6 and 697 NFkB inh -2.
Screening CCOc1ccc(N(CC(=O)Nc2ccccc2OC)S(=O)(=O)c2ccccc2)cc1 returned Jurkat NFkB inh 50, Beta cell apopt 16, Gli-Sufu antag 54, Mdm2 MdmX PPI 58*, 697 NFkB inh -9, Mdm2-MdmX conf 63*, FLuc counter 79*, Gli-Sufu confirm 47*, Gli cytotox 60* and Wnt3a cs -30.
For CCCCCCSc1ccc(-c2nc3ccccn3c2NCCCC)cc1 the results were Jurkat NFkB inh 8, Beta cell apopt 10, Gli-Sufu antag 14, Mdm2 MdmX PPI -19 and 697 NFkB inh -1.
COc1cccc(/C=N\NC(=O)c2ccc(Cn3cc(Br)c([N+](=O)[O-])n3)o2)c1O was read as Jurkat NFkB inh 5, Beta cell apopt 96*, Gli-Sufu antag 56*, Mdm2 MdmX PPI 59*, 697 NFkB inh -108, Mdm2-MdmX conf 74*, FLuc counter 43*, Gli-Sufu confirm 50*, Gli cytotox 13 and Wnt3a cs 47*.
Cc1cc(C(=O)CSc2nc3ccccc3c(=O)n2C)c(C)n1Cc1ccc2c(c1)OCO2 was read as Jurkat NFkB inh 37, Beta cell apopt 99*, Gli-Sufu antag 73*, Mdm2 MdmX PPI 63*, 697 NFkB inh -15, Mdm2-MdmX conf 32, Gli-Sufu confirm 78*, Gli cytotox 38* and Wnt3a cs 49*.
For O=C(Nc1ccc2ncccc2c1)c1cc(Cl)ccc1Cl the results were Jurkat NFkB inh -21, Beta cell apopt 3, Gli-Sufu antag -45, Mdm2 MdmX PPI -5 and 697 NFkB inh -39.
For CC(C)c1nnc(NC(=O)CC(=O)Nc2ccccc2C(=O)O)s1 the results were Jurkat NFkB inh -2, Beta cell apopt 0, Gli-Sufu antag 52, Mdm2 MdmX PPI 67*, 697 NFkB inh 15, Mdm2-MdmX conf 47*, FLuc counter 74*, Gli-Sufu confirm 44, Gli cytotox -5 and Wnt3a cs 48*.
`CC[N+]1=C(C)C(C)(C)c2cc(C)ccc21` gave Jurkat NFkB inh 37, Beta cell apopt 101*, Gli-Sufu antag 57*, Mdm2 MdmX PPI 81*, 697 NFkB inh -37, Mdm2-MdmX conf 62*, FLuc counter 28, Gli-Sufu confirm 45*, Gli cytotox 17 and Wnt3a cs -3.
For CC#CC[N+](C)(C)CCCCCCCCCCCC the results were Jurkat NFkB inh 36, Beta cell apopt 104*, Gli-Sufu antag 88*, Mdm2 MdmX PPI 87*, 697 NFkB inh 32, Mdm2-MdmX conf 64*, FLuc counter 30, Gli-Sufu confirm 89*, Gli cytotox 31* and Wnt3a cs 17.
For O=C(N/N=C\c1c(O)ccc2ccccc12)c1ccc(Cn2cccn2)o1 the results were Jurkat NFkB inh 40, Beta cell apopt 79*, Gli-Sufu antag 58*, Mdm2 MdmX PPI 75*, 697 NFkB inh 9, Mdm2-MdmX conf 74*, FLuc counter 25, Gli-Sufu confirm 69*, Gli cytotox 26* and Wnt3a cs 59*.
For O=C(CNCc1ccccc1Cl)Nc1ccc2c(c1)OCCO2 the results were Jurkat NFkB inh -90, Beta cell apopt 7, Gli-Sufu antag -52, Mdm2 MdmX PPI -93 and 697 NFkB inh -50.
For O=C1NC[C@H](Cc2ccccc2)N(CC2CCN(CCC34CC5CC(CC(C5)C3)C4)CC2)C1=O the results were Gli-Sufu antag 10.
CCC(=O)NC(=S)Nc1ccc(N2CCN(C(=O)c3ccc(Cl)cc3)CC2)cc1 was read as Jurkat NFkB inh 8, Beta cell apopt 2, Gli-Sufu antag 13, Mdm2 MdmX PPI 20 and 697 NFkB inh -5.
For Cc1nnc(NCc2ccccc2)c2ccccc12 the results were Jurkat NFkB inh -13, Beta cell apopt 2, Gli-Sufu antag -2, Mdm2 MdmX PPI -3 and 697 NFkB inh -12.
